Assay results: PubChem BioAssay (Tox21)
“And” between values parts separate entries of the source, which are not always exact repeats. Equal entries are not always repeated. Results filed as inconclusive are left out. Entries that show only a call come without a potency. The source made the active and inactive calls. Unless noted, calls follow the shape of the dose curve; as a rule, active = well fitted curve in the direction sought with a large enough effect in the repeat runs; inconclusive = weak or mixed curves; inactive = no such curve, though single readings can be large; an effect the other way counts as inactive or inconclusive.

Tests used:
[1] = qHTS assay to identify small molecule agonists of the RXR signaling pathway - cell viability counter screen (AID 1159529); also: nearly all actives have a fitted effect of over 50% in size
Method in brief: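 Steps: seed RXR-alpha-UAS-bla HEK 293T cells in assay medium containing 2% charcoal-stripped FBS; incubate 5 hr; add compounds in DMSO; incubate 16 hr at 37 C; after the bla read, add CellTiter-Glo and read luminescence at 30 min.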

[2] = qHTS assay to identify small molecule antagonists of the retinoid acid receptor (RAR) signaling pathway - cell viability counter screen (AID 1159551); also: nearly all actives have a fitted effect of over 35% in size
Method in brief: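 Retinol-stimulated (1 uM final) C3RL4 cells, compound 6 h, 37 C; readout CellTiter-Glo luminescence (ATP) after 30 min RT incubation.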

[3] = qHTS assay to identify small molecule antagonists of the retinoic acid receptor (RAR) signaling pathway (AID 1159552; also: nearly all actives have a fitted effect of over 50% in size)
Method in brief: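 Retinol at 1 uM final stimulated RARE-luciferase expression in C3RL4 cells exposed to test compounds for 6 hr at 37 C. Reduced luminescence, read 30 min after detection reagent, indicated pathway antagonism.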

[4] = qHTS assay to identify small molecule agonists of the retinoic acid receptor (RAR) signaling pathway (AID 1159553); settings: C3RL4 RARE luciferase reporter, agonist, 6 h; activation: at 73.3 µM (top of the series)
Method in brief: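 Reporter readout comes from luciferase under RARE control in C3RL4 cells; compound exposure lasts 6 hr at 37 C in 5% CO2, and luminescence is recorded following a 30 min room-temperature incubation with reagent.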

[5] = molecular target: Retinoic acid receptor RXR-alpha (Homo sapiens) (UniProt P19793); assay: qHTS assay to identify small molecule agonists of the RXR signaling pathway (AID 1159527; calls by dose curve; also: nearly all actives have a fitted effect of over 35% in size)
Sequence of Retinoic acid receptor RXR-alpha (Homo sapiens) (P19793 whole entry, looked up): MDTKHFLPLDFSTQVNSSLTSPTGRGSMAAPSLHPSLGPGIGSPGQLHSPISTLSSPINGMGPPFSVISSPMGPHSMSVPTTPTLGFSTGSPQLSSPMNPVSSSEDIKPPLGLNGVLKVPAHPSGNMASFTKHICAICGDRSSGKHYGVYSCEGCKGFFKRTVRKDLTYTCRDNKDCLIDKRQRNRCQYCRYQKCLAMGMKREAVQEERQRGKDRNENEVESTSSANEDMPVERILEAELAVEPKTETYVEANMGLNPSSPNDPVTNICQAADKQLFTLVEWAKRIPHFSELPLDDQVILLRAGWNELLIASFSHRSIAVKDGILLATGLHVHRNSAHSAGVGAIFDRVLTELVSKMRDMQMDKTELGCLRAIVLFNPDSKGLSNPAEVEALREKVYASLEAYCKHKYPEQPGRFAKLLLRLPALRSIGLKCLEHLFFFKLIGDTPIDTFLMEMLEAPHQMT
Method in brief: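 Cells plated at 2,000/well, rested 5 hr at 37 C, pin-dosed with DMSO compound solutions, incubated 16 hr, then loaded with B/G FRET substrate for 2 hr at RT before dual-emission fluorescence reading.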
Potency is read from the fitted curve at half-maximal effect.

SMILES | Potency [1] | Potency [2] | Potency [3] | Potency [4] | Potency [5]
Cc1ccccc1S | inactive | inactive | – | – | –
CCOC(=O)c1ccc(C#Cc2ccc3c(c2)C(C)(C)CCS3)nc1 | inactive | inactive | – | – | –
Cc1ccc(CO)cc1 | inactive | inactive | inactive | inactive | –
CC1(C)[C@H](C(=O)O)N2C(=O)C[C@H]2S1(=O)=O | inactive | inactive | inactive | inactive | –
C[C@]12CC[C@@H]3c4ccc(O)cc4CC[C@H]3[C@@H]1CC[C@@H]2OC(=O)CCC1CCCC1 | 49 µM (active) and 26.8 µM (active) | inactive | – | – | –
CC(CC1c2ccccc2CCc2ccccc21)CN(C)C (stereo not given) | – | – | – | inactive | inactive
Cc1ccc(OC(=O)c2ccccc2O)cc1 | inactive | inactive | inactive | 6.86 µM (active) | –
CCCCCC#CC(=O)OC | inactive | inactive | – | – | –
CCCCCCCCCCCCCCN(CCO)CCO | 21.9 µM (active) | 61.1 µM (active) | 30.6 µM (active) | – | –
CC(=O)Nc1cc(S(=O)(=O)O)cc2cc(S(=O)(=O)O)c(N=Nc3ccccc3)c(O)c12 | inactive | 24.3 µM (active) | inactive | inactive | –
CCCCCC[C@@H](O)C/C=C\CCCCCCCC(=O)OCC(O)CO (stereo not given in full) | – | – | inactive | inactive | 49 µM (active)
Cc1c(C)c2c(c(C)c1OC(=O)CCC(=O)OCCO)CC[C@@](C)(CCC[C@H](C)CCC[C@H](C)CCCC(C)C)O2 | inactive | – | – | – | –
CC(=O)c1ccc([N+](=O)[O-])cc1 | inactive | inactive | inactive | inactive | –
COc1ccccc1NC(=O)c1cc2ccccc2cc1O | inactive | inactive | inactive | – | –
